# Data published in PubChem BioAssay (Tox21).
# Inconclusive results are not listed. Where a call stands in place of a potency, no number is given. Activity calls are given as the source filed them. Calls come from the whole dose curve; as a rule, active = well fitted cell-killing curve with a large enough effect in the repeat runs; inconclusive = weak or mixed curves; inactive = flat fitted curve, though single readings scatter.
# Assay: qHTS assay to identify small molecule antagonists of the estrogen related receptor (ERR) signaling pathway - cell viability counter screen (AID 1224818);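 note: viability measured after 17.5 h of compound exposure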
# Settings: ERR reporter cell line viability counter screen; series mostly up to 46.1 µM
# Method in brief: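 Compounds dissolved in DMSO were applied to ERR cells seeded at 2,000 per well 6 h earlier. Cell viability followed 17.5 h later via 30-min CellTiter-Fluor fluorescence.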
row,Compound,Potency
1,C[N+](C)(C)CC=O,inactive
2,C=CCn1c(=O)c2c(nc(-c3ccc(S(=O)(=O)O)cc3)n2C)n(C)c1=O,inactive
3,Nc1nc2ccc(Cl)cc2n2c(-c3ccccc3)nnc12,inactive
4,O=C(O)C1CN(CCCP(=O)(O)O)CCN1 (configuration not stated),inactive
5,CCSC(=N)N,inactive
6,C[N+]1(CCCCC[N+]2(C)CCCC2)CCCC1,inactive
7,CNCC[C@H](Oc1ccc(C(F)(F)F)cc1)c1ccccc1,inactive
8,c1ccc(C(NCCNC(c2ccccc2)c2ccccc2)c2ccccc2)cc1,inactive
9,O=C(O)CC1CCCc2ccccc2C1O (configuration not stated),inactive
10,NS(=O)(=O)c1ccc(-n2nc(C(F)(F)F)cc2-c2ccc(Cl)cc2)cc1,inactive
11,N[C@@H](CS(=O)O)C(=O)O,inactive
12,CC(C)(C)NCC(O)COc1nsnc1N1CCOCC1 (configuration not stated),inactive
13,CCCCCCCCCC(=O)NC(CN1CCOCC1)[C@H](O)c1ccccc1 (some centres not stated),inactive
14,CN(C)c1nc(N)c(C(=O)N=C(N)N)nc1Cl,inactive
15,O=C(O)CCCC[C@@H]1CCSS1,inactive
16,CCCCCCCCc1ccc(-c2ccc(C(=O)O)cc2)cc1,inactive
17,Cc1nc2c(OCc3ccccc3)cccn2c1CC#N,inactive
18,N[C@@H](Cc1cnc[nH]1)C(=O)O,inactive
19,Cn1ncc(S(=O)(=O)Cc2ccccc2)c(Br)c1=O,inactive
20,CC[N+](CC)(CC)CC(=O)Nc1c(C)cccc1C,inactive
21,O=c1[nH]c2cc(Cl)ccc2c(O)c1-c1ccc(Oc2ccccc2)cc1,inactive
22,CCC1(O)CC2CN(CCc3c([nH]c4ccccc34)[C@@](C(=O)OC)(c3cc4c(cc3OC)N(C)C3[C@]45CCN4CC=C[C@@](CC)([C@@H](OC(C)=O)[C@]3(O)C(=O)OC)[C@H]45)C2)C1 (some centres not stated),inactive
